# Tgondii IFNg: T. gondii growth inhibition under IFN-gamma; Toxoplasma gondii growth in IFN-gamma-treated host cells; stronger effect = lower value; activity change, negative = inhibition, % (no concentration beside the values); actives 3.8% (n = 69,000); in the data active = activity change below about -70%, passing the limit was not always enough;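 also: host cells are HeLa cells infected with Toxoplasma gondii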
# * marks the source's active call; other numbers are inactive results; i = inactive; ! = not confirmed by another sample. This is one part of a sample in which hits are shown more often than they occur.
SMILES,Tgondii IFNg
O=C(c1ccco1)N1CCN(C(=O)c2cc3cccnc3n(Cc3ccccc3F)c2=O)CC1,-18.7
O=C(c1ccco1)N1Cc2nccn2CC(COc2cccnc2)C1 (stereo not drawn),0.4
COC(=O)c1ccccc1NC(=S)N(CCO)Cc1cc2ccc(C)c(C)c2[nH]c1=O,-7.0
COc1ccc(OC)c(NC(=O)NCC(c2cccnc2)c2c[nH]c3ccccc23)c1 (stereo not drawn),i
CS(=O)(=O)Nc1ccc2oc3ccccc3c(=O)c2c1,-92.1*
CCn1c(=O)c(-c2nc(-c3ccccc3OC)no2)c(O)c2ccc(F)cc21,-1.8
O=C1CSC(=O)N1CCS(=O)(=O)c1ccc(Cl)cc1,-1.5
COc1ccc(C(=O)N2CCC(O)(c3ccc(C)cn3)CC2)c(F)c1F,-31.8
c1ccc(-n2cc(CN3CCN(c4ncnc5ccccc45)CC3)cn2)cc1,-53.4
O=C(NCCN1CCOCC1)c1csc(-c2ccc(N3CCCC3)nc2)n1,-99.6*
Cc1nc(C)c(C(=O)N2CCc3cc(-c4csc(C5CC5)n4)ccc32)s1,-109.0*
COCCN(Cc1ccc2ccccc2n1)Cc1ccccc1F,107.3
CCOc1ccccc1NC(=O)C(=O)NCCc1csc(-c2ccc(Cl)cc2)n1,-51.4
O=C1CCc2cc(S(=O)(=O)NCCc3ccccc3)cc3c2N1CCC3,-5.3
CN(C)CCOCC1CN(Cc2cnn(C)c2)Cc2nnn(C)c21 (stereo not drawn),93.6
CCc1nc(OCC(=O)Nc2ccc(F)cc2)c2ccccc2n1,15.4
Cc1cc(C(F)(F)F)n2nc(C3CCCN(C(=O)c4cc5c(s4)CCCC5)C3)cc2n1 (stereo not drawn),-103.6*
COC(=O)c1sccc1S(=O)(=O)Nc1ccc(C)cc1,11.2
CN(C)CC1CN(C(=O)c2ccccc2F)Cc2ccccc2O1 (stereo not drawn),-11.1
CC(C)CNC(=O)c1cc2c(s1)CCN2C(=O)C1CC1,-2.9
CO[C@H]1CCN(C(=O)c2ccno2)[C@H]1Cc1cnn(C)c1,343.8
COc1ccccc1C(=O)NCCc1sc(-c2ccc(F)cc2)nc1C,-107.2*
CC1CCN(S(=O)(=O)c2ccc3c(c2)CCC(=O)N3CC(=O)NCc2ccc3c(c2)OCO3)CC1,-26.8
O=C1C(c2c(O)[nH]c3ccccc23)=Nc2ccccc21,-3.3
S=C(N/N=C1\CCCc2c1[nH]c1ccc(Br)cc21)Nc1ccccc1,-81.5*
SMILES,Tgondii IFNg
CN1CCC(n2cc(-c3ccnc(N)c3)c(-c3cccc(F)c3)n2)CC1,-97.1*
CNC(=O)c1ccc(-c2nc(CN3CCN(S(=O)(=O)c4ccc(OC)cc4)CC3)c(C)o2)cc1,13.6
COc1ccc(-c2nc3c(s2)CN(C(=O)Nc2cc(C)ccc2OC)CC3)cc1,-41.3
CSc1ccc(C2c3[nH]c4ccccc4c3CCN2C(=O)c2ccc(C)cc2)cc1 (stereo not drawn),33.9
O=Nc1c(-c2c(O)[nH]c3cc(Br)ccc23)[nH]c2ccccc12,-91.9*
COc1cccc(Cn2c(-c3ccc(Cl)cc3)noc2=O)c1,68.2
Cc1ccc(S(=O)(=O)NCc2nc(-c3cccc(Cl)c3)oc2C)cc1C,-24.5
FC(F)(F)c1ccnc(NCCNC(=S)Nc2cccnc2)n1,-23.0
C[C@@H]1CC[C@]2(C(=O)O)CC[C@]3(C)C(=CCC4[C@@]5(C)CC[C@H](O)C(C)(C)C5CC[C@]43C)C2[C@H]1C (stereo partly drawn),9.7
O=c1[nH]c2ccccc2nc1/C=C/c1cccs1,-8.1
COc1ccc(Cl)cc1Nc1nc(C)cc(C)c1C#N,-79.1*
Cc1cnc(CN(C)Cc2cc3n(n2)CCNC3)[nH]1,-1.4
Cc1c(C2CC(=O)Nc3[nH]ncc32)[nH]c2ccc(F)cc12 (stereo not drawn),-5.3
COc1ccc(-c2nnn(CC(=O)Nc3ccc(C)cc3)n2)cc1,-96.8*
CSc1ncc(Cn2cnc(-c3ccccc3)c2-c2nccn2C)n1C,-4.6
Cc1ccc(-c2nc(CSc3nc4c(=O)[nH]c(C)nc4n3C)c(C)o2)cc1,0.3
O=C(NCCc1csc(-c2ccc(F)cc2)n1)c1cccc(C(F)(F)F)c1,-34.3
COc1ccc(CN2CCC3(CC(C(=O)NCC(C)C)=NO3)C2)cc1 (stereo not drawn),4.5
CCc1ccc(S(=O)(=O)n2nnc3ccccc32)cc1,65.3
CC1(C)C(=O)C=C[C@@]2(C)C1CC(=O)[C@]1(C)C2CC[C@@]2(C)[C@H](c3ccoc3)OC(=O)[C@H]3O[C@]321 (stereo partly drawn),25.2
COc1cccc2c1C(=O)c1c(O)c3c(c(O)c1C2=O)C[C@@](O)(C(=O)CO)C[C@@H]3O[C@H]1C[C@H](N)[C@H](O)[C@H](C)O1,-77.8*
COc1cc2ncn(-c3cc(OCc4ccccc4C(F)(F)F)c(C(N)=O)s3)c2cc1OC,-87.9*
CCCn1ncc(C(=O)N(C)Cc2nc3ccc(F)cc3[nH]2)c1C,20.2
COc1cccc(-c2[nH]cnc2-c2ccccc2)c1OCCN(C)C,-15.5
COC(=O)Nc1nc2ccc(SC(C)C)cc2[nH]1,-66.4
SMILES,Tgondii IFNg
CCN(Cc1nc(C)no1)C(=O)c1cccc(C#CC(C)(C)O)c1,-10.3
CCCc1nc(NCc2cc(-c3ccc(F)cc3)on2)c2cnn(C)c2n1,-12.0
CNC(=O)[C@H]1C[C@@H]2CN(CC3CCOCC3)C[C@@H]2N1C(C)=O,2.0
COc1ccc(OC)c(S(=O)(=O)NCc2nc(-c3ccc(C)cc3)oc2C)c1,-86.8*
CS(=O)(=O)N1CCC(c2nc3ccc(N4CCOCC4)cn3n2)CC1,3.6
COc1ccc(Cl)cc1S(=O)(=O)N1CCC2(CC1)Nc1ccccc1-n1cccc12,4.5
CSc1nnc(C2CCN(CC(=O)NCc3ccc(C)cc3)CC2)n1C,-61.0
COc1ccc(F)cc1-c1cc(N)ncn1,5.3
COCCNC(=O)C1CCCN(C2CCN(C(=O)/C=C/c3ccccc3)CC2)C1 (stereo not drawn),-0.5
OCCn1cnc(-c2ccccc2)c1-c1ccc(C2CCCCO2)s1 (stereo not drawn),-6.7
CCCn1nc(NC(=O)CCC(=O)O)c2cc3cccc(C)c3nc21,-47.7
Cc1ccc(CN2CCc3nc(NC(C)C)nc(C)c3C2)s1,-6.2
Cn1cnc(NC(=O)C2CC(=O)N(c3cccc(F)c3)C2)n1 (stereo not drawn),-12.6
C[C@@H]1C[C@@H]2CN(S(=O)(=O)c3ccc(F)cc3)C[C@@H]2O1,4.9
CCCc1nnsc1C(=O)N1CCC(Cc2cccc(C(N)=O)c2)C1 (stereo not drawn),-7.4
O=C(NCCc1csc(-c2ccc(Cl)cc2)n1)c1ccc(F)cc1,-59.7
Cc1c(C)n(C2CCCC2)c2ncnc(OC3CCN(C(=O)Cc4ccsc4)CC3)c12,-80.4*
O=C1NCC2(CCCN(C(=O)c3ccc(Oc4ccccc4)o3)C2)O1 (stereo not drawn),13.1
CC(C)C(=O)NC1COC2(CCN(C(=O)Cc3ccccn3)CC2)C1 (stereo not drawn),-2.0
Cc1ccc(C2=NC3(CCN(Cc4ccc(C)cc4C)CC3)NC2=O)cc1,-7.6
CCCc1c(C(=O)OCC)cnn1-c1ncc(C(=O)OC)c(C(F)(F)F)n1,-19.2
O=C(O)c1cccn(Cc2ccccc2F)c1=O,-5.5
Cc1ncn(C23CC4CC(CC(C(=O)N5CCCN(c6ccccn6)CC5)(C4)C2)C3)n1,4.3
O=C(Cn1ncc2c(N3CCOCC3)ncnc21)N1CCN(c2ccccn2)CC1,150.2
COc1cc(NC(=O)Nc2ccnn2C)cc(OC)c1,-8.5
CC(=O)N1CCC(C(=O)N2CCc3cc(-c4csc(C5CC5)n4)ccc32)CC1,44.9
CN1CCN2CCN(C(=O)CC3=CCNCC3)CC2C1 (stereo not drawn),-2.0

# High-throughput results: PubChem, Broad Institute
